# According to the supplement of paper PMC8728848:
# Many of the other results were omitted from the sample, so the strongest signals are more common in it than they were.
# B1: BC2L-A (Burkholderia cenocepacia), Q1BKJ8_BURCA (protein)
# chain: ADSQTSSNRAGEFSIPPNTDFRAIFFANAAEQQHIKLFIGDSQEPAAYHKLTTRDGPREATLNSGNGKIRFEVSVNGKPSATDARLAPINGKKSDGSPFTVNFGIVVSEDGHDSDYNDGIVVLQWPIG
# How the values were obtained:
# Experiment in all cases: glycan array binding signal (z-score within array); higher = stronger binding
# Settings in all cases: glycan notation: IUPAC condensed, linker removed
# Fuc(a1-2)Gal(b1-4)GlcNAc = target: Fuc(a1-2)Gal(b1-4)GlcNAc
# Outline: (§1)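 Arrays were curated from the Consortium for Functional Glycomics database, 3228 in total, and kept only where the protein sequence was available. Binding is expressed as a within-array Z-score. This score was averaged across arrays of the same protein sequence at different concentrations or buffers and across linkers, and negative values can be read as non-binding.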
# [1] = target: Fuc(a1-2)Gal(b1-4)GlcNAc(b1-3)Gal(b1-4)GlcNAc(b1-3)Gal(b1-4)GlcNAc
# Outline: as §1
# Fuc(a1-2)Gal6S(b1-4)Glc = target: Fuc(a1-2)Gal6S(b1-4)Glc
# Outline: as §1
# Fuc(a1-2)GlcNAc = target: Fuc(a1-2)GlcNAc
# Outline: as §1
# [2] = target: Fuc(a1-2)[GalNAc(a1-3)]Gal(b1-4)GlcNAc(b1-2)Man(a1-3)[Fuc(a1-2)[GalNAc(a1-3)]Gal(b1-4)GlcNAc(b1-2)Man(a1-6)]Man(b1-4)GlcNAc(b1-4)GlcNAc
# Outline: as §1
# [3] = target: Fuc(a1-2)[GalNAc(a1-3)]Gal(b1-4)GlcNAc(b1-3)Gal(b1-4)GlcNAc
# Outline: as §1
# [4] = target: Fuc(a1-3)[Gal(b1-4)]GlcNAc
# Outline: as §1
# [5] = target: Fuc(a1-3)[Gal(b1-4)]GlcNAc(b1-2)Man(a1-3)[Fuc(a1-3)[Gal(b1-4)]GlcNAc(b1-2)Man(a1-6)]Man(b1-4)GlcNAc(b1-4)[Fuc(a1-6)]GlcNAc
# Outline: as §1
# [6] = target: Fuc(a1-3)[GalNAc(b1-4)]GlcNAc
# Outline: as §1
# Gal(a1-3)Gal(b1-3)GlcNAc = target: Gal(a1-3)Gal(b1-3)GlcNAc
# Outline: as §1
# Gal(b1-3)GlcNAc = target: Gal(b1-3)GlcNAc
# Outline: as §1
# [7] = target: Gal(b1-3)GlcNAc(b1-3)Gal(b1-4)GlcNAc(b1-6)[Gal(b1-3)GlcNAc(b1-3)]Gal(b1-4)Glc
# Outline: as §1
# [8] = target: Gal(b1-3)GlcNAc(b1-6)Gal(b1-4)GlcNAc
# Outline: as §1
# [9] = target: Gal(b1-3)[Fuc(a1-4)]GlcNAc(b1-3)Gal(b1-4)[Fuc(a1-3)]GlcNAc
# Outline: as §1
# [10] = target: Gal(b1-4)GlcNAc(b1-2)Man(a1-3)[Man(a1-6)]Man(b1-4)GlcNAc(b1-4)GlcNAc
# Outline: as §1
# [11] = target: Gal(b1-4)GlcNAc(b1-2)Man(a1-6)Man(b1-4)GlcNAc(b1-4)GlcNAc
# Outline: as §1
# [12] = target: Gal(b1-4)GlcNAc(b1-2)[Gal(b1-4)GlcNAc(b1-4)]Man(a1-3)[Gal(b1-4)GlcNAc(b1-2)Man(a1-6)]Man(b1-4)GlcNAc(b1-4)GlcNAc
# Outline: as §1
# [13] = target: Gal(b1-4)GlcNAc(b1-2)[Gal(b1-4)GlcNAc(b1-4)]Man(a1-3)[GlcNAc(b1-4)][Gal(b1-4)GlcNAc(b1-2)[Gal(b1-4)GlcNAc(b1-6)]Man(a1-6)]Man(b1-4)GlcNAc(b1-4)GlcNAc
# Outline: as §1
# Gal3S(b1-3)GlcNAc = target: Gal3S(b1-3)GlcNAc
# Outline: as §1
# [14] = target: GlcNAc(a1-4)Gal(b1-4)GalNAc
# Outline: as §1
# [15] = target: GlcNAc(b1-3)[GlcNAc(b1-6)]GlcNAc(b1-4)GlcNAc
# Outline: as §1
# [16] = target: Man(a1-2)Man(a1-2)Man(a1-6)[Man(a1-3)]Man
# Outline: as §1
# [17] = target: Man(a1-2)Man(a1-3)[Man(a1-2)Man(a1-6)]Man
# Outline: as §1
# [18] = target: Man(a1-2)Man(a1-3)[Man(a1-2)Man(a1-6)]Man(a1-6)[Man(a1-2)Man(a1-2)Man(a1-3)]Man
# Outline: as §1
# [19] = target: Man(a1-2)Man(a1-6)[Man(a1-3)]Man(a1-6)[Man(a1-2)Man(a1-2)Man(a1-3)]Man
# Outline: as §1
# [20] = target: Man(a1-2)Man(a1-6)[Man(a1-3)]Man(a1-6)[Man(a1-2)Man(a1-2)Man(a1-3)]Man(b1-4)GlcNAc(b1-4)GlcNAc
# Outline: as §1
# Man(a1-3)[Man(a1-6)]Man = target: Man(a1-3)[Man(a1-6)]Man
# Outline: as §1
# [21] = target: Man(a1-3)[Man(a1-6)]Man(a1-6)[Man(a1-2)Man(a1-3)]Man(b1-4)GlcNAc(b1-4)GlcNAc
# Outline: as §1
# [22] = target: Man(a1-3)[Man(a1-6)]Man(a1-6)[Man(a1-3)]Man(b1-4)GlcNAc(b1-4)GlcNAc
# Outline: as §1
# [23] = target: Man(a1-3)[Man(a1-6)]Man(b1-4)GlcNAc(b1-4)GlcNAc
# Outline: as §1
# [24] = target: Neu5Ac(a2-3)Gal(b1-3)GlcNAc(b1-3)Gal(b1-4)GlcNAc
# Outline: as §1
# [25] = target: Neu5Ac(a2-3)Gal(b1-3)[Neu5Ac(a2-6)]GalNAc
# Outline: as §1
# [26] = target: Neu5Ac(a2-3)Gal(b1-4)GlcNAc(b1-3)Gal
# Outline: as §1
# [27] = target: Neu5Ac(a2-3)[GalNAc(b1-4)]Gal(b1-4)Glc
# Outline: as §1
# [28] = target: Neu5Ac(a2-8)Neu5Ac(a2-8)Neu5Ac(a2-3)Gal(b1-4)Glc
# Outline: as §1
# Neu5Gc(a2-6)GalNAc = target: Neu5Gc(a2-6)GalNAc
# Outline: as §1
binder,measurement,setting,value
B1,glycan array binding signal (z-score),Fuc(a1-2)Gal(b1-4)GlcNAc,0.167
same,glycan array binding signal (z-score),[1],0.018
same,glycan array binding signal (z-score),Fuc(a1-2)Gal6S(b1-4)Glc,-0.176
same,glycan array binding signal (z-score),Fuc(a1-2)GlcNAc,-0.178
same,glycan array binding signal (z-score),[2],-0.165
same,glycan array binding signal (z-score),[3],-0.296
same,glycan array binding signal (z-score),[4],-0.285
same,glycan array binding signal (z-score),[5],-0.217
same,glycan array binding signal (z-score),[6],-0.263
same,glycan array binding signal (z-score),Gal(a1-3)Gal(b1-3)GlcNAc,-0.284
same,glycan array binding signal (z-score),Gal(b1-3)GlcNAc,-0.29
same,glycan array binding signal (z-score),[7],-0.22
same,glycan array binding signal (z-score),[8],-0.219
same,glycan array binding signal (z-score),[9],-0.086
same,glycan array binding signal (z-score),[10],2.13
same,glycan array binding signal (z-score),[11],-0.182
same,glycan array binding signal (z-score),[12],-0.144
same,glycan array binding signal (z-score),[13],-0.22
same,glycan array binding signal (z-score),Gal3S(b1-3)GlcNAc,0.002
same,glycan array binding signal (z-score),[14],-0.296
same,glycan array binding signal (z-score),[15],-0.249
same,glycan array binding signal (z-score),[16],4.07
same,glycan array binding signal (z-score),[17],2.25
same,glycan array binding signal (z-score),[18],4.82
same,glycan array binding signal (z-score),[19],4.09
same,glycan array binding signal (z-score),[20],5.06
same,glycan array binding signal (z-score),Man(a1-3)[Man(a1-6)]Man,5.28
same,glycan array binding signal (z-score),[21],5.49
same,glycan array binding signal (z-score),[22],4.38
same,glycan array binding signal (z-score),[23],4.23
same,glycan array binding signal (z-score),[24],-0.218
same,glycan array binding signal (z-score),[25],-0.083
same,glycan array binding signal (z-score),[26],-0.214
same,glycan array binding signal (z-score),[27],-0.295
same,glycan array binding signal (z-score),[28],-0.253
same,glycan array binding signal (z-score),Neu5Gc(a2-6)GalNAc,-0.29
